As usually defined, the inhibition is the relative decrease from the control value, in per cent. The term remaining activity denotes the signal under treatment as a percentage of the control signal. In general, viability refers to a per cent measure of how many cells are alive, often set against a control.

The record followed here is PubChem BioAssay.

The nature of experiment [1]: circadian clock period modulators, cell-based, LOPAC library, luminescence reporter (AID 2774).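 Further: values are relative to mean of DMSO wells on each plate.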 Conditions: circadian reporter cells, at 7 µM, actives lie on both sides.
For experiment [2], the system named is Hepatitis C virus NS3 helicase. The experiment is described as follows: HCV NS3 helicase inhibitors, primary screen, biochemical, fluorescence polarization, LOPAC1280 library (AID 687035; in the data active means inhibition above about 37%). The conditions noted are these: Purified HCV NS3 helicase, Cy5-dT15 ssDNA binding fluorescence polarization; stronger effect = higher value; concentration not given here. For orientation: In fluorescence polarisation assays a small probe gives low polarisation when free and higher when bound to something large.

The nature of experiment [3]: Cy5 fluorescence quenching or enhancement artefacts, artefact control for HCV NS3 helicase inhibitor project, biochemical, LOPAC1280 (AID 687037). The conditions noted are these: Cy5-DNA-NS3h complex fluorescence interference counterscreen. (In general: The purpose of a counterscreen is to sort out artefacts and off-target activity.)
The test system of experiment [4] is Aerobactin synthetase IucA (Klebsiella pneumoniae). Nature of the experiment: IucA aerobactin synthetase inhibitors, biochemical, Tocris library, absorbance (AID 1345561).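 Further: 100% = enzyme without compound and 0% = no enzyme.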 The conditions noted are these: purified IucA enzyme assay, absorbance (OD) read-out; stronger effect = lower value;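 tested at 8 µM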.
The test system of experiment [5] is Aerobactin synthetase IucA (Klebsiella pneumoniae, hypervirulent). Nature of the experiment: IucA enzyme inhibition, biochemical, LOPAC library, absorbance readout (AID 1346212).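 Further: 100% = no compound wells and 0% = no enzyme wells.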 The conditions noted are these: IucA enzyme assay, absorbance (OD) readout; stronger effect = lower value;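 tested at 8 µM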.
Experiment [6] in a line: sensitizers of A549 cells to miR-34 induction, primary screen, imaging, A549 dox-inducible miR-34, nuclei and caspase counts (AID 1347080;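 active means compounds whose cell count with miR-34 switched on is under 0.7 times the count with it off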). The conditions noted are these: A549 miR-34 inducible, Hoechst nuclei count, 48 h.
Experiment [7] is described as follows: phospholipid biosynthesis inhibitors in animal cells, primary screen, cell-based, LOPAC library, screen 4 (AID 1347384). The conditions noted are these: phospholipid biosynthesis inhibition screen, at 10 µM.
Experiment [8] can be described thus: viability rescue of complex I mutant cybrids, primary screen, cell-based, galactose medium, ATP luminescence (AID 1645843;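 active means z-score of at least 1.8 in each of two replicates, scored against plate mean and spread of sample wells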;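 further: positive z means more ATP and so rescue of galactose-driven cybrid death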). Conditions: complex I mutant cybrid cells, 72 h, stronger effect = higher value.
A short description of experiment [9]: polyglutamine-triggered caspase-3 activation inhibitors, cell-based (AID 1583). The conditions noted are these: polyglutamine-induced caspase-3 activation, cell assay; stronger effect = higher value;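 tested at 10 µM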.
Experiment [10] is described as follows: suppressors of polyQ aggregation in yeast, 75Q-TubU reporter (AID 1593). Conditions: Yeast 75Q polyglutamine aggregation reporter.
Experiment [11] in a line: rescue of polyQ-huntingtin neuronal dysfunction in worms, whole organism, C. elegans mechanosensory neurons, N-terminal huntingtin (AID 1599). The conditions noted are these: touch response, stronger effect = higher value.
Experiment [12] can be described thus: inhibitors of mitochondrial cytochrome c release, biochemical, purified mitochondria (AID 1603).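 Further: mouse liver mitochondria challenged with calcium chloride; signal normalized to the plate average as 100%.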 Conditions: stronger effect = lower value.
A short description of experiment [13]: inhibitors of polyQ protein aggregation (AID 1604). Conditions: polyglutamine-induced protein aggregation inhibition assay; stronger effect = higher value; tested at 2.5 µM.
The nature of experiment [14]: enhancers of glutamate uptake in motor neurons, MN-1 cell line (AID 1612).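 Further: tested at 1 µM final; 0% = mean of DMSO vehicle wells on each plate; positive means more glutamate uptake than control and negative means less.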 The conditions noted are these: MN-1 motor neuron cells, stronger effect = higher value.
A short description of experiment [15]: reducers of polyQ inclusions in PC12 cells, cell-based, NGF-treated PC12, GFPQ80 (AID 1614).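 Further: lower means fewer inclusions and 0 means no inclusions at all.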 The conditions noted are these: PC12 NGF-treated GFP-polyQ80 inclusion reduction.
Experiment [16] in a line: suppressors of polyglutamine aggregation in yeast, 75Q-TubH (AID 1616). The conditions noted are these: S. cerevisiae 75Q-TubH polyglutamine aggregation suppression; stronger effect = higher value.
A short description of experiment [17]: survival rescue of mitochondrial mutant cells in low glucose, primary screen, MELAS cybrids, Rieske KO mouse fibroblasts, CellTiter-Glo (AID 1508586;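 active means mean z-score across replicates of 1.96 or higher in either the MELAS or the Rieske mutant cell line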;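 further: z relative to plate mean and SD of compound and empty wells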).
Experiment [18] in a line: growth inhibition of DIPG glioma cells, dose response, cell-based, SU-DIPG-XVII, MIPE5.0, CellTiter-Glo, qHTS (AID 1347060; cut-off not given, nearly all actives have AC50 up to about 26 µM). The conditions noted are these: SU-DIPG-XVII viability, CellTiter-Glo ATP luminescence.
Experiment [19] is described as follows: growth inhibition of DIPG glioma cells, dose response, cell-based, JHH-DIPG-1, MIPE4.0, CellTiter-Glo, qHTS (AID 1347062; cut-off not given, nearly all actives have AC50 up to about 27 µM). Conditions: JHH-DIPG-1 viability, CellTiter-Glo ATP luminescence. (Cellular ATP, detected with luciferase, serves as a proxy for viable cell number.)
Experiment [20] in a line: growth inhibition of DIPG glioma cells, dose response, cell-based, SU-DIPG-IV, MIPE4.0, CellTiter-Glo, qHTS (AID 1347063; cut-off not given, nearly all actives have AC50 up to about 30 µM;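 further: compound exposure lasted 48 hours before the viability readout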). The conditions noted are these: SU-DIPG-IV viability, CellTiter-Glo ATP luminescence.
Experiment [21] in a line: growth inhibition of DIPG glioma cells, dose response, cell-based, SU-DIPG-XIII, MIPE5.0, CellTiter-Glo, qHTS (AID 1347064; cut-off not given, nearly all actives have AC50 up to about 23 µM). Conditions: SU-DIPG-XIII viability, CellTiter-Glo ATP luminescence.
Experiment [22] can be described thus: viability loss in pontine glioma line – cell-based, SU-DIPG-XXV, MIPE5.0, CellTiter-Glo, qHTS, dose response (AID 1347065; cut-off not given, nearly all actives have AC50 up to about 26 µM;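 further: cells exposed to compound for 48 hours before ATP readout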). Conditions: CellTiter-Glo ATP luminescence.
The nature of experiment [23]: JHH-DIPG-1 glioma cell viability, MIPE5.0 library, CellTiter-Glo luminescence, qHTS (AID 1347067; cut-off not given, nearly all actives have AC50 up to about 26 µM;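 further: cells exposed to compound for 48 hours before readout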). The conditions noted are these: JHH-DIPG-1 glioma viability, CellTiter-Glo ATP luminescence.
Experiment [24] is described as follows: SU-DIPG-XXV glioma cell viability, MIPE5.0 library, qHTS (AID 1347068; cut-off not given, nearly all actives have IC50 up to about 30 µM).
Experiment [25] concerns Aerobactin synthetase IucA (Klebsiella pneumoniae hvKP1). The experiment is described as follows: Biochemical IucA enzyme inhibition primary screen of the Spectrum library (AID 1346200).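 Further: 100% = wells without compound and 0% = wells lacking enzyme.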 Conditions: malachite green pyrophosphate, A620, at 8 µM, stronger effect = lower value.
The target in experiment [26] is Mitogen-activated protein kinase 7 (Homo sapiens) (UniProt Q13164). Nature of the experiment: ERK5 transactivation activators in reporter cells, primary screen, cell-based, HTS (AID 1508626;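 active means luciferase signal above three times the same-plate solvent-only control wells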;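 further: luciferase driven by Gal4-ERK5 fusion binding five Gal4 sites before minimal TATA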). The conditions noted are these: HeLa Gal4-ERK5 transactivation, 18 h, at 5 µM, stronger effect = higher value.
Chain of Mitogen-activated protein kinase 7 (Homo sapiens) (Q13164 whole entry, looked up, the tested form may be a part): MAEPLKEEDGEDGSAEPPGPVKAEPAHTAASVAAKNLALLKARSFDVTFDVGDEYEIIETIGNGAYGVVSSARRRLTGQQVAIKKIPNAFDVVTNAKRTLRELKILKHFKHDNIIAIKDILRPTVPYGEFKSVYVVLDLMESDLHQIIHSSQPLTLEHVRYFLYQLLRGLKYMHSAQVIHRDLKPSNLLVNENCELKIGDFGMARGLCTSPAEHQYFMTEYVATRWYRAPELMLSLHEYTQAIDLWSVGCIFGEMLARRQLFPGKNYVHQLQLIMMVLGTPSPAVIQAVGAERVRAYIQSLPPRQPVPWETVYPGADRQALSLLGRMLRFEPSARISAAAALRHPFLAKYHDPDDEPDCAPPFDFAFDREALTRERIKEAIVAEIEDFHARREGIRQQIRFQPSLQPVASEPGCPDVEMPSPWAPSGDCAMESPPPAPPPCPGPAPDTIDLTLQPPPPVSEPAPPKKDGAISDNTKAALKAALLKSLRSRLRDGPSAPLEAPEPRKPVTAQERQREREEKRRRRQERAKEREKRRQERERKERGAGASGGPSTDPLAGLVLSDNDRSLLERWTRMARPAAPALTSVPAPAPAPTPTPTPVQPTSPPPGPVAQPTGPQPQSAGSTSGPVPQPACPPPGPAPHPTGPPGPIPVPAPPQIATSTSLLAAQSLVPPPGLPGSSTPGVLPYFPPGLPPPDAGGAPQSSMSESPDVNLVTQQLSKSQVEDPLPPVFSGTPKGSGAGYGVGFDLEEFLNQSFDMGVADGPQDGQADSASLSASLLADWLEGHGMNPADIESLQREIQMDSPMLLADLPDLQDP
Experiment [27] is described as follows: liver-stage malaria parasite growth inhibition, primary screen, cell-based, HepG2, luciferase luminescence, HepG2 viability (AID 624349; in the data active means parasite load remaining mostly below about 12%, no sharp cut-off; inactive means mostly above about 10%;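 further: 100% = mean of DMSO negative control wells on the same plate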). The conditions noted are these: P. berghei liver stage in HepG2, luciferase luminescence, concentration not given here; parasite load remaining: stronger effect = lower value; viability: measured here: HepG2 viability without parasites.

A short description of experiment [28]: differential killing of epithelial or mesenchymal cells, primary screen, imaging, PC-3E GFP, TEM4-18 mCherry, co-culture (AID 1345086;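 active means compounds killing one labelled cell type while sparing the other, by normalised counts and ratio limits, not self-fluorescent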;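 further: cells exposed to compound for 72 h before imaging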;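 on red/green cell ratio (normalised): normalised mesenchymal count divided by normalised epithelial count so high means epithelial killing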). Conditions: imaging cell counts, at 1 µM.
Where [29] appears, read: stronger effect = lower value, cell number ratio, induced over uninduced.
Setting [30] is: measured here: relative caspase fold change +Dox/-Dox.
The mark [31] stands for this setting: measured here: total cells with miR-34 induction, stronger effect = lower value.
Where [32] appears, read: measured here: total cells without miR-34 induction.

Each structure is given as a SMILES string. Values joined by “and” are separate entries in the source; they are usually repeats but may differ in a detail not shown here. Equal entries are not always repeated. Records with an inconclusive call do not appear. For some assays here: Entries with a potency or affinity are not part of this list. Active and inactive are the calls of the source. Unless noted, how the calls were made is not given here.

Consider `c1ccc2sc(C3(N4CCCCC4)CCCCC3)cc2c1`, for which the period change in experiment [1] was -0.2 h (inactive). The inhibition in experiment [2] was -3% (inactive). The fluorescence ratio (interference) in experiment [3] is 1 (inactive). Besides, the remaining activity in experiment [4] was 107% (inactive); in experiment [5], 110% (inactive). The fold change in experiment [6] (stronger effect = lower value) was 0.986 (inactive); in experiment [6] (setting [29]) it was 0.965 (inactive); in [6] (setting [30]), 1.78 and 0.772. The cell count in experiment [6] (setting [31]) is 8350 and 7790; in [6] (setting [32]), 8470 and 8070. Besides, in experiment [7], the molecule was called inactive. In addition, the z-score in experiment [8] was -1.48 (inactive) and -1.21 (inactive).

As for `C[N+](C)(C)CC#CCN1CCCC1=O`, the inhibition in experiment [9] is 23.8%; in experiment [2], -1% (inactive). This molecule registered a score in experiment [10] of 1.29. The molecule further came in with a rescue above control in experiment [11] of 8.8. For the same molecule, in experiment [12], the cytochrome c release ratio stood at 1.02. The inhibition of aggregation in [13] turned out to be 53.5%. For the same molecule, in experiment [14], the glutamate uptake change came out at 7.8%. This molecule came in with an inclusion score in experiment [15] of 2. Moreover, the aggregation suppression score in experiment [16] was 1.08. Moreover, in experiment [1], the period change is -0.1 h (inactive). The fluorescence ratio (interference) in [3] is 1 (inactive). The remaining activity was 124% (inactive) in experiment [4] and 112% (inactive) in experiment [5]. In addition, the fold change is 1.08 (inactive) and 0.881 (inactive) in [6] (stronger effect = lower value); 1.78 and 1.33 in experiment [6] (setting [30]). Also, the cell count in experiment [6] (setting [31]) is 9690 and 9120; in [6] (setting [32]) it was 8970 and 10300. Also, in [7], the outcome was inactive. Further, the z-score in [8] is 0.5 (inactive) and 0.575 (inactive).

Consider `S=C(NC1CCCCC1)N1CCC(c2cnc[nH]2)CC1`, for which the period change in experiment [1] is -1.93 h (inactive). For the same molecule, the inhibition in experiment [2] is -3% (inactive). In addition, the fluorescence ratio (interference) in experiment [3] was 0.9 (inactive). Moreover, the remaining activity in experiment [4] is 89.7% (inactive); in [5], 99.4% (inactive). The fold change was 0.921 (inactive) in experiment [6] (stronger effect = lower value); 0.93 (inactive) in [6] (setting [29]); 1.06 and 0.678 in experiment [6] (setting [30]). Further, the cell count in experiment [6] (setting [31]) is 8920 and 7940; in experiment [6] (setting [32]) it was 9690 and 8540. In addition, in experiment [7], the molecule was called inactive. For the same molecule, the z-score was 0.603 (inactive) in [17] (MELAS cybrid survival, CellTiter-Glo 48 h, stronger effect = higher value); 0.478 in experiment [17] (Rieske KO mouse fibroblast survival, CellTiter-Glo 72 h); -0.46 (inactive) and -0.595 (inactive) in experiment [8].

As to `O=C(N[C@H]1CN2CCC1CC2)c1ccc(Cl)cc1`, the inhibition in [2] was -1% (inactive). Further, in [3], the fluorescence ratio (interference) was 1 (inactive). Further, the remaining activity in [4] was 93.4% (inactive); in experiment [5], 109% (inactive). The molecule was called inactive in [18], in experiment [19], in [20], in [21], in experiment [22] and in [23]. Further, the outcome in [24] and in experiment [7] was inactive. For the same molecule, the fold change in experiment [6] (stronger effect = lower value) is 1.07 (inactive); in experiment [6] (setting [29]), 0.932 (inactive); in experiment [6] (setting [30]) it was 1.52 and 1.27. Also, the cell count was 10700 and 8830 in experiment [6] (setting [31]); 10000 and 9480 in experiment [6] (setting [32]). Moreover, in experiment [8], the z-score was 0.385 (inactive) and 0.125 (inactive).

On to `Cc1ccc(C[N+](C)(C)C)o1`, for which the remaining activity in experiment [4] is 126% (inactive). Also, the activity remaining in [25] is 106% (inactive). Further, the fold change in experiment [6] (setting [29]) is 0.971 (inactive); in experiment [6] (setting [30]), 0.883. Besides, the figures for the cell count in experiment [6] (setting [31]) and in experiment [6] (setting [32]) were 9440 and 9720, respectively. In experiment [26], the luciferase signal was 100 AU (inactive). Also, the z-score in [8] was 0.545 (inactive).

In the case of `C=CC[C@]1(O)CCC2C3CCC4=CC(=O)CCC4=C3C=C[C@@]21C` (stereo not given in full), in experiment [27], the parasite load remaining was 26.4% (inactive). Also, the viability in [27] turned out to be 98.9%. Also, the red/green cell ratio (normalised) in [28] (actives lie on both sides) is 0.86 (inactive). The results for the normalised cell number in experiment [28] (measured here: epithelial PC-3E GFP cell survival) and in experiment [28] (measured here: mesenchymal TEM4-18 mCherry cell survival) were 0.92 and 0.79, respectively. In addition, the fold change in experiment [6] (stronger effect = lower value) was 0.89 (inactive); in [6] (setting [30]), 1.39. Besides, the figures for the cell count in experiment [6] (setting [31]) and in experiment [6] (setting [32]) were 10300 and 11500, respectively.
